Assay results reported in the supplement of paper PMC10338343.
± gives the standard deviation.

System: MILI (PIWIL2) piRISC loaded with piRNA #1 (26 nt)
Experiment: pre-steady-state target cleavage rate (min^-1); guide: piRNA #1 5'p-UGAGGUAGUAGGUUGUAUAGUAUCCA; MIWI and MILI are mouse PIWI proteins and EfPiwi is from a freshwater sponge; tags in brackets are library labels; higher = faster piRNA-guided slicing of the target
Conditions: auxiliary factor: 500 nM mouse GTSF1
Summary of the method: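 Using HEPES–potassium acetate buffer at 33 °C, 1 nM active affinity-purified piRISC with a single synthetic guide was mixed with 0.1 nM transcribed, DNA-blocked target RNA library for 0–8 or 0–960 min, with or without 500 nM GTSF1 partner protein. Uncleaved targets were sequenced and normalised to depth and to weakly complementary targets, and three trials were pooled with k3 capped at 0.0001 min^-1. A burst-and-steady-state fit gave the pre-steady-state cleavage rate.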

Sequence	pre-steady-state target cleavage rate
GGAGACCUAUGAAAUACAACCUACUACCUCA	0.0221 ± 0.0062
GGAGACCUAUGUAUAUCAACCUACUACCUCA	0.00312 ± 0.0027
GGAGAGGAUACUGUACAACCUACUACCUCA	0.121 ± 0.012
GGAGUGGAUACUAUUCAACCUACUAGCUCA	0.0538 ± 0.0095
GGAGACCUAUGAAUACAACCGACUACCUCA	0.00328 ± 0.003
GGAGACCAUACUAUACCAACCUACUACCUCA	0.0299 ± 0.0075
GGAGACCAUACUAUAGAAGCUACUACCUCA	0.0882 ± 0.013
GGAGACCUAUGAAUACAACCAUCUACCUCA	0.00333 ± 0.0021
GGAGACCAUACAAUACAAGCUACUACCUCA	0.205 ± 0.016
GGAGACCUAAGUAUACAACCUAGUACCUCA	0.0133 ± 0.0034
GGAGACCUAUGAAUACAAGCAACUACCUCA	0.00265 ± 0.0026
GGAGACCUAUGAUAACAACCUACUAACCUCA	0.00664 ± 0.002
GGAGACCUAUGUAUACAACCUACUACGAGA	0.013 ± 0.0047
GGAGACCUUUCUAUACAACCAACUACCUCA	0.00462 ± 0.0029
GGAGACCUAUCUAUACAACCUACAAGCUCA	0.0435 ± 0.012
GGAGACCUUAGUAUACAACCUAGUACCUCA	0.0225 ± 0.0077
GGAGUGGAUACUAAACAAGCUACUACCUCA	0.211 ± 0.013
GGAGACCUAUCUAUACAACCUACUACUCA	0.0936 ± 0.013
GGAGACCUAUCUAUCAACCUACUACCUCA	0.0205 ± 0.0047
GGAGUGGUAUCUAUACAACCUACUACCUCA	0.136 ± 0.0091
GGAGACGAUACUUUACUACCUACUACCUCA	0.179 ± 0.012
GGAGUGCAUACUAUACAACCUACUUCCUCA	0.00653 ± 0.0022

Sequence	pre-steady-state target cleavage rate
GGAGACCUAACUAUACAACCUACUACUCA	0.141 ± 0.033
GGAGACCUAUCUAUAGAACCUACUACCUGA	0.00618 ± 0.0029
GGAGACCUAAGUAUACAACCUACUACGUCA	0.0129 ± 0.0032
GGAGACCUAUGAAUACAACCUACCACCUCA	0.00506 ± 0.0036
GGAGACCUUACAAUACAACCAACUACCUCA	0.00567 ± 0.0032
GGAGACCUUACUAUACAACCUACUACUCA	0.216 ± 0.025
GGAGAGGAUACUAUAGUACCUACUACCUCA	0.159 ± 0.012
GGAGACCAUACUAUACAAGCUUCUACCUCA	0.036 ± 0.007
GGAGACCUUACUAUACAACCUAUCUACCUCA	0.0976 ± 0.011
GGAGACCUUACUUUACAACCUACUACCACA	0.14 ± 0.018
GGAGACCUAUUUAUACAACCUACUACCUCA	0.0657 ± 0.02
GGAGACCUAUGAUUACAUCCUUCUACCUCA	0.00314 ± 0.0026
GGAGACCUAUGUAUACAACCUACUACUUCA	0.0634 ± 0.0075
GGAGACCUAACUAUUCAACCUAGUACCUCA	0.0158 ± 0.0076
GGAGACCUAUCUAUACAACCUAGUUCCUCA	0.0148 ± 0.0059
GGAGACCUAUGAUUACAACCUACUAUCUCA	0.00332 ± 0.0022
GGAGACCUAUGAAAACAACCUACUACCUCA	0.0037 ± 0.0033
GGAGACCUUACUAUACAAGCUACUACGUCA	0.203 ± 0.029
GGAGACCUAACUAUACAACCUACUUCGUCA	0.0423 ± 0.017
GGAGACCUUACUUUACAACCUACUACCUGA	0.0835 ± 0.014
GGAGACCUAUGUAUACAAGCUACUACCUCA	0.147 ± 0.013
GGAGUCGAUACUAUACAACGUACUACCUCA	0.0256 ± 0.0024

Sequence	pre-steady-state target cleavage rate
GGAGUGGAUACAAUACAUCCUACUACCUCA	0.256 ± 0.016
GGAGACCUAACUAACAACCUACUACCUCA	0.0182 ± 0.0067
GGAGACCUAUGUAUACAACCUACUAUCCUCA	0.0887 ± 0.011
GGAGACCUUACUAUACAACCUACUAGGAGA [g6:g22:cont:t1A]	0.00747 ± 0.0032
GGAGACCUUACUAUACUAGCUACUACCUCA	0.171 ± 0.012
GGAGACCUAUCUUUACAACCUACUACGUCA	0.0265 ± 0.0062
GGAGAGGAUACUAUACUACCUACUACGUCA	0.0806 ± 0.01
GGAGACCAUACAAUUCAACCUACUACCUCA	0.13 ± 0.013
GGAGACCUAUCUAUACUACCUACUACCACA	0.117 ± 0.015
GGAGACCUAUGAUUACAACCUACUACCGCA	0.00418 ± 0.004
GGAGACCUUACUAUACAUCGUACUACCUCA	0.0364 ± 0.0047
GGAGACCUUACUAUACAACCUACUACCCUCA	0.17 ± 0.019
GGAGACCUAUGAUAACAAGCUACUUCCUCA	0.00574 ± 0.0027
GGAGACGAUAGUAUACAACCUACUACCACA	0.136 ± 0.015
GGAGACCUAUGAAUACAACCUACUACGUCA	0.00355 ± 0.0021
GGAGACCUUACUAACAACCUACUACCUCA	0.0824 ± 0.016
GGAGACCUAUGAAUACAACCUAAUACCUCA	0.00363 ± 0.0026
GGAGACCUAUGUAUACAACCUACUACCACA	0.0991 ± 0.01
GGAGAGGAUUCUAUUCAACCUACUACCUCA	0.174 ± 0.013
GGAGAGGAUUCUAUACAACCUUCUACCUCA	0.00976 ± 0.0032
GGAGACGAUACUAUAGAACCUACUACCACA	0.0976 ± 0.015
GGAGUGGAUACAAUUCAACCUACUACCUCA	0.178 ± 0.0092
